Inconclusive results are not listed. Activity calls are given as the source filed them. The calls were made as follows: active = hit-call score of the fitted dose curve at least 0.9, where 1 is the maximum; inconclusive = response in the unintended direction; inactive = score below 0.9.
Legend:
[1] = biological target: human Matrix Metalloproteinase-2 (MMP2), MMP2 (gene 4313) (UniProt P08253); test: NVS_ENZ_hMMP2: NovaScreen (NVS) Enzymatic Assay for human Matrix Metalloproteinase-2 (MMP2) (AID 2283184)
Method in brief: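 Compounds first screened in duplicate at a single 25 uM, with actives followed up in concentration series. Recombinant human MMP2 cleaves a fluorogenic substrate; fluorescence taken at 1 h, inhibition fitted relative to DMSO.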

[2] = biological target: human Mitogen- and Stress-activated Protein Kinase-1 (Msk1), RPS6KA5 (gene 9252) (UniProt O75582); test: NVS_ENZ_hMsk1: NovaScreen (NVS) Enzymatic Assay for human Mitogen- and Stress-activated Protein Kinase-1 (Msk1) (AID 2283187)
Method in brief: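 Chemicals first run in duplicate at 25 uM, with actives followed up in singleton concentration series to 50 uM maximum. Enzyme activity came from substrate/product mobility-shift separation with fluorescence detection after 1 h incubation of the recombinant protein.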

[3] = biological target: human Phosphodiesterase 4A1 (PDE4A1), PDE4A (gene 5141) (UniProt P27815); test: NVS_ENZ_hPDE4A1: NovaScreen (NVS) Enzymatic Assay for human Phosphodiesterase 4A1 (PDE4A1) (AID 2283191)
Method in brief: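 Fluorescent substrate turnover by recombinant PDE4A1 read after 1 h by mobility-shift separation. Primary duplicate screen at 25 uM; hits retested in concentration series with a 50 uM maximum, relative to DMSO.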

[4] = biological target: human Phosphodiesterase 5 (PDE5), PDE5A (gene 8654) (UniProt O76074); test: NVS_ENZ_hPDE5: NovaScreen (NVS) Enzymatic Assay for human Phosphodiesterase 5 (PDE5) (AID 2283194)
Protocol: (§1) NVS_ENZ_hPDE5 is a biochemical, single-readout assay that uses extracted gene-proteins in a cell-free assay. Measurements were taken 1 hour after chemical dosing in a 384-well plate.NVS_ENZ_hPDE5 is one of one assay component(s) measured or calculated from the NVS_ENZ_hPDE5 assay. It is designed to make measurements of enzyme activity, a form of enzyme reporter, as detected with fluorescence intensity signals by Fluorescence and electrophoretic mobility shift technology.Data from the assay component NVS_ENZ_hPDE5 was analyzed into 1 assay endpoint. This assay endpoint, NVS_ENZ_hPDE5, was analyzed in the positive analysis fitting direction relative to DMSO as the negative control and baseline of activity. Using a type of enzyme reporter, loss-of-signal activity can be used to understand changes in the enzymatic activity as they relate to the gene PDE5A. Furthermore, this assay endpoint can be referred to as a primary readout, because this assay has produced multiple assay endpoints where this one serves a enzymatic activity function. To generalize the intended target to other relatable targets, this assay endpoint is annotated to the esterase intended target family, where the subfamily is phosphodiesterase.
Binding assays used specific radioligands (tritiated, iodinated) with non-radioactive competitive displacement ligands in agonist or antagonist protocols (as indicated) and various reference compounds and inhibitors to titrate specific binding to receptors and transporters. Most enzyme assays (CYPs, kinases, phosphatases, proteases, HDACs) used recombinant protein and specific substrates (fluorescence mostly, some colorimetric and radioactive) and inhibitors, followed by a biochemical separation of substrate and product. All assays for the biochemical HTS were initially run in duplicate at a single concentration (10 uM for CYP450 assays and 25 uM for all others). […] Each assay was run with positive and negative controls, and concurrent controls on every plate. The follow-up (secondary) screen tested active chemical-pairs in concentration series, as well as a few additional assays not tested in the primary screen, some selected negative inactives, and several cases re-run in the concentration series for confirmatory purposes.

[5] = biological target: Collagenase 3 (Homo sapiens) (UniProt P45452); test: NVS_ENZ_hMMP13: NovaScreen (NVS) Enzymatic Assay for human Matrix Metalloproteinase-13 (MMP13) (AID 2283182)
Method in brief: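 Recombinant MMP13 cleaving fluorescent substrate, cell-free, measured 1 h after dosing. Primary duplicate screen at 25 uM; actives tested in concentration-response up to 50 uM; loss of signal relative to DMSO.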

[6] = biological target: human Matrix Metalloproteinase-9 (MMP9), MMP9 (gene 4318) (UniProt P14780); test: NVS_ENZ_hMMP9: NovaScreen (NVS) Enzymatic Assay for human Matrix Metalloproteinase-9 (MMP9) (AID 2283190);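 also: cell-free recombinant MMP9 protease activity read by fluorescent substrate signal; active means inhibition seen as loss of fluorescence signal versus DMSO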
Method in brief: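 Cell-free fluorescence-intensity enzyme activity assay using extracted protein, read 1 h after dosing. Loss of signal versus DMSO baseline indicates inhibition; primary screen in duplicate at 25 uM, actives followed up in concentration series.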

[7] = biological target: human Matrix Metalloproteinase-7 (MMP7), MMP7 (gene 4316) (UniProt P09237); test: NVS_ENZ_hMMP7: NovaScreen (NVS) Enzymatic Assay for human Matrix Metalloproteinase-7 (MMP7) (AID 2283183)
Method in brief: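 Compounds first tested at 25 uM in duplicate, then at up to 50 uM in concentration series if active. Protease activity measured by fluorescence intensity 1 h after dosing, with fitting relative to DMSO.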

[8] = biological target: Mitogen-activated protein kinase 3 (Homo sapiens) (UniProt P27361); test: NVS_ENZ_hMAPK3: NovaScreen (NVS) Enzymatic Assay for human Mitogen-Activated Protein Kinase 3 (MAPK 3) (AID 2283177)
Protocol: as §1, with “NVS_ENZ_hMAPK3” for “NVS_ENZ_hPDE5”, “plate.NVS_ENZ_hMAPK3” for “plate.NVS_ENZ_hPDE5”, “NVS_ENZ_hMAPK3,” for “NVS_ENZ_hPDE5,”, “MAPK3.” for “PDE5A.”, “kinase” for “esterase”, “serine/threonine kinase.” for “phosphodiesterase.”
(§2) Binding assays used specific radioligands (tritiated, iodinated) with non-radioactive competitive displacement ligands in agonist or antagonist protocols (as indicated) and various reference compounds and inhibitors to titrate specific binding to receptors and transporters. Most enzyme assays (CYPs, kinases, phosphatases, proteases, HDACs) used recombinant protein and specific substrates (fluorescence mostly, some colorimetric and radioactive) and inhibitors, followed by a biochemical separation of substrate and product. All assays for the biochemical HTS were initially run in duplicate at a single concentration (10 uM for CYP450 assays and 25 uM for all others). Assay-chemical combinations meeting a pre-defined threshold (e.g., 30% inhibition and other criteria defined below) were then run in singleton concentration-response format with maximum concentration of 20 uM for CYPs and 50 uM for all others. Each assay was run with positive and negative controls, and concurrent controls on every plate. The follow-up (secondary) screen tested active chemical-pairs in concentration series, as well as a few additional assays not tested in the primary screen, some selected negative inactives, and several cases re-run in the concentration series for confirmatory purposes.

[9] = biological target: human MAP Kinase-Activated Protein Kinase 2 (MAPKAPK2), MAPKAPK2 (gene 9261) (UniProt P49137); test: NVS_ENZ_hMAPKAPK2: NovaScreen (NVS) Enzymatic Assay for human MAP Kinase-Activated Protein Kinase 2 (MAPKAPK2) (AID 2283178)
Protocol: as §1, with “NVS_ENZ_hMAPKAPK2” for “NVS_ENZ_hPDE5”, “plate.NVS_ENZ_hMAPKAPK2” for “plate.NVS_ENZ_hPDE5”, “NVS_ENZ_hMAPKAPK2,” for “NVS_ENZ_hPDE5,”, “MAPKAPK2.” for “PDE5A.”, “kinase” for “esterase”, “serine/threonine kinase.” for “phosphodiesterase.”
as §2

[10] = biological target: cAMP-dependent protein kinase catalytic subunit alpha (Homo sapiens) (UniProt P17612); test: NVS_ENZ_hPKA: NovaScreen (NVS) Enzymatic Assay for human Protein Kinase A (PKA) (AID 2283192)
Method in brief: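 Cell-free kinase activity read by fluorescence after mobility-shift separation of substrate and product, 1 h post-dosing. Single-concentration duplicate screen (25 uM) preceded singleton concentration series (top 50 uM); loss of signal versus DMSO.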

Chain of human Matrix Metalloproteinase-7 (MMP7), MMP7 (gene 4316) (P09237 whole entry, looked up): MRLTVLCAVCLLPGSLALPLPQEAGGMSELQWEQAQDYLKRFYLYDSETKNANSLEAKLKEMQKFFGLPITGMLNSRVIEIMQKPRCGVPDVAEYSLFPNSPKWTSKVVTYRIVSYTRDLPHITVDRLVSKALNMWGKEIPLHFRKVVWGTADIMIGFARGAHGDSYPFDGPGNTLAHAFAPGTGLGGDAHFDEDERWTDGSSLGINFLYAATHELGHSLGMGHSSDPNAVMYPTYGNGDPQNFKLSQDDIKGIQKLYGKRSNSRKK
Chain of human Phosphodiesterase 4A1 (PDE4A1), PDE4A (gene 5141) (P27815 whole entry, looked up): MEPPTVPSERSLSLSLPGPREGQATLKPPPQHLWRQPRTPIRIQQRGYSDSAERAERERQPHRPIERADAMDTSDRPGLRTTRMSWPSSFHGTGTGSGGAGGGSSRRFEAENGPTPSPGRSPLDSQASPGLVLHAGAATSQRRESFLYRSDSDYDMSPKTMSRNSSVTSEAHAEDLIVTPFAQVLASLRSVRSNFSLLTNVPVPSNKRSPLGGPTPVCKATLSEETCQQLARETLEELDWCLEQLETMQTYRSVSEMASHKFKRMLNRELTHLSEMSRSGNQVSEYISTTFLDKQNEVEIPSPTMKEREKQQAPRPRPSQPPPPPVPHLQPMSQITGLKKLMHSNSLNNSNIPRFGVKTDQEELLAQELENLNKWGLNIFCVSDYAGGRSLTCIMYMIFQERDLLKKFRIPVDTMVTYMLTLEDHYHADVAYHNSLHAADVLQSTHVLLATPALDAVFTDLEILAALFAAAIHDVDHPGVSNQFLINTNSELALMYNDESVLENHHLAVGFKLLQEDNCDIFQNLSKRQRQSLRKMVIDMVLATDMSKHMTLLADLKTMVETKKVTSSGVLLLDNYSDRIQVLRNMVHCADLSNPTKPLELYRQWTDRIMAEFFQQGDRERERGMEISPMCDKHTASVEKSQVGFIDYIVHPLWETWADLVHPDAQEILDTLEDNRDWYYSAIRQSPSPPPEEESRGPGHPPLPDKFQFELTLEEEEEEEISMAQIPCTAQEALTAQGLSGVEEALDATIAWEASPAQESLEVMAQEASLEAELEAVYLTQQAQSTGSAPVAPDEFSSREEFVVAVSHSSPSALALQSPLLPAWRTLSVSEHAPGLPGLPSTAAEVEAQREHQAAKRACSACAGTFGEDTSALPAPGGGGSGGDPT
Chain of human MAP Kinase-Activated Protein Kinase 2 (MAPKAPK2), MAPKAPK2 (gene 9261) (P49137 whole entry, looked up): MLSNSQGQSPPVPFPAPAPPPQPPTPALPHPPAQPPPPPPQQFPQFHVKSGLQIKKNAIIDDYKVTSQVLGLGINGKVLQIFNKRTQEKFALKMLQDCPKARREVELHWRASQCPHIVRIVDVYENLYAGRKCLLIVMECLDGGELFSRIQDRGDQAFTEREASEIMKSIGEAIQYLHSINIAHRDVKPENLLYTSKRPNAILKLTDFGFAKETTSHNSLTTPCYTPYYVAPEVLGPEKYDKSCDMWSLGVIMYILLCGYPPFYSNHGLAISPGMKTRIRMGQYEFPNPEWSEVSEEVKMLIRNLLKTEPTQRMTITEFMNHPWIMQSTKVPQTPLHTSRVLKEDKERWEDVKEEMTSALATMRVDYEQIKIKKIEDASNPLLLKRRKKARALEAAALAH
Chain of human Mitogen- and Stress-activated Protein Kinase-1 (Msk1), RPS6KA5 (gene 9252) (O75582 whole entry, looked up): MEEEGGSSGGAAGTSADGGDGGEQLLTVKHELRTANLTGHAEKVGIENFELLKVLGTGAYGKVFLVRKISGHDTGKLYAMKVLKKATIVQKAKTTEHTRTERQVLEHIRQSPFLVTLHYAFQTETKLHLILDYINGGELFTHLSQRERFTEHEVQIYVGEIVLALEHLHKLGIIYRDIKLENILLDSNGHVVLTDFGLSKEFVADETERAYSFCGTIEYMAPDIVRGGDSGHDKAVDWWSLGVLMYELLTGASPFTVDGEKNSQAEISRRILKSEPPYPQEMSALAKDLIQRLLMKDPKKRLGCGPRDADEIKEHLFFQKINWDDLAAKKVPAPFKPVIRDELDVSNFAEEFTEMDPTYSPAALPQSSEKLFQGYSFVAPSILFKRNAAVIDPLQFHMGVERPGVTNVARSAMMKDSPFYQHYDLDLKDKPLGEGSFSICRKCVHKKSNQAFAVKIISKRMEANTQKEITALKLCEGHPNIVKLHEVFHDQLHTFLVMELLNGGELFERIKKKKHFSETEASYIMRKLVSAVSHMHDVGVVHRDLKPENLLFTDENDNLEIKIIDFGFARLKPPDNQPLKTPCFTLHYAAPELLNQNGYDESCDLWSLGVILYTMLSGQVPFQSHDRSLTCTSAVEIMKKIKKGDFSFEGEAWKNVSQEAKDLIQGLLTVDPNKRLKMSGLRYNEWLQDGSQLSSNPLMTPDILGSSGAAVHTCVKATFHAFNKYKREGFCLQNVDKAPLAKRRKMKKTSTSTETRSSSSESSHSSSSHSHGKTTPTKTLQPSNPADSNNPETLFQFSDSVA
Chain of Mitogen-activated protein kinase 3 (Homo sapiens) (P27361 whole entry, looked up): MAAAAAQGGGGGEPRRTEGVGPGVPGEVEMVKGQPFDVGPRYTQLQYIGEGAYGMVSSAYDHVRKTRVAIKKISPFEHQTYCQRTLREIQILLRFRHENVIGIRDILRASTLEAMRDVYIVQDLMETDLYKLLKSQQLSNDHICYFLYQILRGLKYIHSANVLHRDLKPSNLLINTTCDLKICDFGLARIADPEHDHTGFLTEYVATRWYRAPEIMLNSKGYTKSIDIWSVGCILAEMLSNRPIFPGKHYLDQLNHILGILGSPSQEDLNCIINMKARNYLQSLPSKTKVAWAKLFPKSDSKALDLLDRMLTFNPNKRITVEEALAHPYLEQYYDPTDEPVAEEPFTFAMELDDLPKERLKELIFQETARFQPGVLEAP
Chain of human Matrix Metalloproteinase-2 (MMP2), MMP2 (gene 4313) (P08253 whole entry, looked up): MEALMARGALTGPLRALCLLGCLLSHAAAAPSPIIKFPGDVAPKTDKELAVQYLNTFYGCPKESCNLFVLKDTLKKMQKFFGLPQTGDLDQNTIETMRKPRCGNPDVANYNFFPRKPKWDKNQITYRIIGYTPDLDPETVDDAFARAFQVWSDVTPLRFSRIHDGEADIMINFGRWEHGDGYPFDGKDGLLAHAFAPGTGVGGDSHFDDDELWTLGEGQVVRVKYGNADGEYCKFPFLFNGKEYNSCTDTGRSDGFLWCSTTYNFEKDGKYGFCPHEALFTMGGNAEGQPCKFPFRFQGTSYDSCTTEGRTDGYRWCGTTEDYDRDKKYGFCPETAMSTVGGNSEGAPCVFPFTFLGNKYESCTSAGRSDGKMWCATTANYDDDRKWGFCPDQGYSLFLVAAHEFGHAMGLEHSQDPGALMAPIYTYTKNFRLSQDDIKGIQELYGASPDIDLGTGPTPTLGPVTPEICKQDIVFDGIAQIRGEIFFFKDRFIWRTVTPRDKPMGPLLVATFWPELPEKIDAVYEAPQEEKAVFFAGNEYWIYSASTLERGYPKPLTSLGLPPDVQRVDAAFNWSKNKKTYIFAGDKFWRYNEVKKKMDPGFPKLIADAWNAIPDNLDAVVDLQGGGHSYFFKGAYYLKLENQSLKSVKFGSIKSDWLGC
Chain of human Matrix Metalloproteinase-9 (MMP9), MMP9 (gene 4318) (P14780 whole entry, looked up): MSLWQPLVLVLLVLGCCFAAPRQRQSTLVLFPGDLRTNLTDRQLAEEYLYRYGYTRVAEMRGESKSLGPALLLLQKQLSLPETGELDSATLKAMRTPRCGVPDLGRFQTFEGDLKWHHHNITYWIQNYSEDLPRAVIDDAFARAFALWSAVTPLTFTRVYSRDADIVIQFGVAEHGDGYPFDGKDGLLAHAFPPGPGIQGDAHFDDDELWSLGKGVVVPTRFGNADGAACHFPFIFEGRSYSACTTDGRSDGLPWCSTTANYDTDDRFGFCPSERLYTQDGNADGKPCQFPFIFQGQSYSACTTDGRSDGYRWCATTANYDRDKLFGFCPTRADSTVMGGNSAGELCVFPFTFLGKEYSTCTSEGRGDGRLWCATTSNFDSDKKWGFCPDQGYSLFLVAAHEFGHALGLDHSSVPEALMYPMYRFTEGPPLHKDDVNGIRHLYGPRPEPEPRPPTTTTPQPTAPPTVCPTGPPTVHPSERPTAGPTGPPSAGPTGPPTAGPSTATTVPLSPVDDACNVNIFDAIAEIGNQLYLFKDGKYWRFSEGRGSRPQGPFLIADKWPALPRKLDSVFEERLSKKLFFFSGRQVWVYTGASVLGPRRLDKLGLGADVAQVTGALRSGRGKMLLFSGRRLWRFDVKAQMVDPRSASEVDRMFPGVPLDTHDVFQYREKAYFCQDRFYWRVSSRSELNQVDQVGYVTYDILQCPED

## CCCCCCCCCCCC[N+](C)(C)C
[1]
  outcome: inactive

## O=C(O)c1ccccc1C(=O)OCc1ccccc1
[2]
  outcome: inactive

## COc1cccc([C@H](O)C2CCN(CCc3ccc(F)cc3)CC2)c1OC
[3]
  outcome: inactive
[4]
  outcome: inactive

## NCc1cccc(C2CCN(C(=O)c3ccc(C#Cc4ccccc4F)o3)CC2)c1
[5]
  AC50: 19.5 µM (active)
[1]
  AC50: 10.1 µM (active)
[6]
  AC50: 30.1 µM (active)

## CN(C)C(=O)C1(N2CCCCC2)CCN(CC[C@@]2(c3ccc(Cl)c(Cl)c3)CN(C(=O)c3ccccc3)CCO2)CC1
[6]
  outcome: inactive
[4]
  outcome: inactive

## CO[C@H]1/C=C/O[C@@]2(C)Oc3c(C)c(O)c4c(O)c(c(/C=N/N5CCN(C)CC5)c(O)c4c3C2=O)NC(=O)/C(C)=C\C=C\[C@H](C)[C@H](O)[C@@H](C)[C@@H](O)[C@@H](C)[C@H](OC(C)=O)[C@@H]1C
[5]
  outcome: inactive
[7]
  outcome: inactive
[1]
  outcome: inactive

## COc1ccc2cc(S(=O)(=O)N[C@H](CC(=O)N[C@H](Cc3ccc(CN4[C@H](C)CCC[C@@H]4C)cc3)C(=O)N(C)C(C)C)c3ccc4c(c3)OCO4)ccc2c1
[6]
  outcome: inactive

## CCCC(=O)OCCC(C)C
[8]
  outcome: inactive

## c1ccc2ccccc2c1
[8]
  outcome: inactive
[2]
  outcome: inactive

## Cc1cc(F)ccc1-c1cc(N2CC[C@@H](O)[C@H]2CO)ncc1N(C)C(=O)C(C)(C)c1cc(C(F)(F)F)cc(C(F)(F)F)c1
[4]
  AC50: 4.05 µM (active)

## CCCCCCCCOC(=O)c1cc(O)c(O)c(O)c1
[9]
  outcome: inactive
[5]
  AC50: 2.83 µM (active)
[7]
  AC50: 22.1 µM (active)
[1]
  AC50: 1.47 µM (active)
[6]
  AC50: 1.09 µM (active)

## CC(C)(C)c1csc(-c2cc3cc(OCc4ccccc4CC(=O)O)ccc3o2)n1
[8]
  outcome: inactive
[4]
  outcome: inactive

## CC[C@H](NC(=O)c1cc(F)ccc1NS(=O)(=O)c1cccc2cccnc12)c1ccccc1
[4]
  outcome: inactive

## O=C(O)Cn1c(=O)n(Cc2ccc(Br)cc2F)c(=O)c2ccc(Cl)cc21
[7]
  outcome: inactive

## CC/C(=C(/CC)c1ccc(O)cc1)c1ccc(O)cc1
[8]
  outcome: inactive
[1]
  outcome: inactive
[3]
  outcome: inactive
[10]
  outcome: inactive
[4]
  outcome: inactive

## CCN(CC)C(=O)c1cc(S(=O)(=O)Cc2ccccc2)c(N2CCC(c3ccccc3)CC2)cc1N(CC)CCN(C)C
[2]
  outcome: inactive
[3]
  AC50: 9.38 µM (active)
[4]
  outcome: inactive

## O=C=NCCCCCCN=C=O
[6]
  outcome: inactive

## CCN(Cc1cccc(S(=O)(=O)O)c1)c1ccc(C(=C2C=CC(=[N+](CC)Cc3cccc(S(=O)(=O)O)c3)C=C2)c2ccccc2S(=O)(=O)[O-])cc1
[1]
  AC50: 10.3 µM (active)

## CCCCOC(=O)c1ccc(O)cc1
[5]
  AC50: 25 µM (active)

## CN1C(=O)N(c2ccccc2Br)Cc2cnc(Nc3ccc4c(c3)OCC(CO)O4)nc21 (stereo not given)
[9]
  outcome: inactive
[3]
  AC50: 6.38 µM (active)

## CCOC(=O)O[C@H](C)OC(=O)c1ccc2c(c1)cc(C(=O)NC1CCN(C(C)C)CC1)n2Cc1cc(-c2ccc(Cl)s2)on1
[5]
  AC50: 15.2 µM (active)
[6]
  AC50: 30.9 µM (active)

## Cc1oc2c(NC(=O)c3c(Cl)cccc3Cl)cccc2c1C(C)(C)O
[9]
  outcome: inactive

## Cc1cc2c(cc1C(F)(F)F)N(C(=O)Nc1ccc(Oc3cccnc3C)nc1)CC2
[9]
  outcome: inactive

## COc1cc(C(=O)NC2CCN(C)CC2)ccc1Nc1ncc2c(n1)N(C1CCCC1)CC(F)(F)C(=O)N2C
[8]
  outcome: inactive
[3]
  AC50: 9.1 µM (active)
[10]
  AC50: 6.04 µM (active)
[4]
  AC50: 0.00376 µM (active)

## O=C(Nc1ccc(Cl)cc1)Nc1ccc(Cl)c(Cl)c1
[3]
  outcome: inactive

## C[C@]12CC[C@@H]3c4ccc(O)cc4CC[C@H]3[C@@H]1CC[C@H]2O
[7]
  outcome: inactive

## Clc1cc(Cl)c2c(c1)N=C1CCCCCN1C2
[3]
  outcome: inactive
[4]
  outcome: inactive

## Cc1c2ccccc2c(C)c2c1ccc1ccccc12
[5]
  outcome: inactive

## CCN(Cc1cccnc1)C(=O)c1cccc(Cl)c1[C@]1(C)C(=O)N(Cc2ccc(OC)cc2OC)c2ccc(Cl)cc21
[5]
  AC50: 9.38 µM (active)
[1]
  AC50: 14.8 µM (active)
[6]
  AC50: 24.9 µM (active)

## COCC(C)OCC(C)OCC(C)O (stereo not given)
[5]
  outcome: inactive
[7]
  outcome: inactive

## CN(C)c1ccc(C(=C2C=CC(=[N+](C)C)C=C2)c2ccc(N(C)C)cc2)cc1
[6]
  AC50: 14.5 µM (active)

## CC(C)(c1cc(Br)c(O)c(Br)c1)c1cc(Br)c(O)c(Br)c1
[1]
  outcome: inactive

## O=CCCCC=O
[8]
  outcome: inactive

Reference: PubChem BioAssay (EPA / NIEHS)
